Data reported in PubChem BioAssay.
The source made the active and inactive calls.

Columns and labels:
Albumin (Bos taurus) = Albumin (Bos taurus) (UniProt P02769); assay: compounds binding labelled BSA control protein – biochemical, small-molecule microarray, Alexa647 label, 635/667 nm fluorescence, artefact control for SMM control protein annotation, profiling panel (AID 1118); conditions: BSA-A647 binding, fluorescence 635 nm, higher = more signal;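 also: score merges 667 nm emission intensity and signal-to-noise per printed compound spot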
[1] = probe aXIP binding to arrayed compounds – biochemical, NeuroSMM set, 635/667 nm fluorescence, primary screen (AID 1119); conditions: small-molecule microarray, higher = more signal, called active from +8 up or from −8 down;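 also: probe is the protein aXip251-270 applied at 1 µg/mL to compound-printed slides; binding of probe to printed compounds measured as 667 nm fluorescence plus signal to noise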
[2] = probe aNOTCH3 binding on compound microarray – biochemical, small-molecule microarray, 635/667 nm fluorescence, primary screen (AID 1120); conditions: higher = more signal;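 also: probe is a biotin-tagged antibody raised against NOTCH3 rather than NOTCH3 protein; score merges spot fluorescence near 667 nm with spot signal to noise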
[3] = probe aNOTCH2 binding on compound microarray – biochemical, small-molecule microarray, 635/667 nm fluorescence, primary screen (AID 1121); conditions: higher = more signal;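 also: score merges feature fluorescence read at 667 nm with its signal to noise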
[4] = target: Carbonic anhydrase 2 (Homo sapiens) (UniProt P00918); assay: compounds binding carbonic anhydrase 2 – biochemical, small-molecule microarray, Alexa647-labelled CAII, profiling panel (AID 1122); conditions: CAII-A647 binding fluorescence, higher = more signal
[5] = COS7 lysate on small-molecule microarray, probe aHis, 635 nm (AID 1123); conditions: COS7 cell lysate, fluorescence, higher = more signal;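 also: z-score combines 667nm fluorescence intensity with signal-to-noise per printed compound spot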
[6] = probe aLAP1 signal on lysate-treated microarray – cell lysate, small-molecule microarray, COS7 lysate, primary screen (AID 1124); conditions: probe aLAP1, fluorescence, higher = more signal;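 also: lysate comes from COS7 cells expressing LAP1 and is applied at 0.3 µg/mL; score merges spot fluorescence near 667 nm with signal-to-noise over triplicate slides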
Sam68 (KHDRBS1) = assay: compounds binding KHDRBS1 protein – biochemical, small-molecule microarray, 635 nm fluorescence, primary screen (AID 1125); conditions: higher = more signal;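 also: score merges 667 nm channel intensity with signal to noise over triplicate slides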
[7] = system: Chordin-like protein 2 (CHRDL2); assay: compounds binding chordin-like 2 – biochemical, small-molecule microarray, 635 nm fluorescence, primary screen (AID 1126); conditions: fluorescence 635 nm, higher = more signal;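 also: printed compound slides probed with Chrdl2 protein at 4 µg/mL for 1 h at 4 C; score merges 667 nm emission intensity with signal to noise over three replicate slides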
[8] = target: Concanavalin-A (Canavalia ensiformis) (UniProt P02866); assay: compounds binding concanavalin A lectin – biochemical, small-molecule microarray, Alexa647 label, 635 nm, artefact control for SMM control protein annotation, primary screen (AID 1127); conditions: ConA-A647 binding fluorescence, higher = more signal;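 also: z combines 667 nm emission intensity with signal-to-noise across three replicate slides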
[9] = compounds binding Alexa647 anti-His antibody – biochemical, small-molecule microarray, 635 nm fluorescence, artefact control for SMM control protein annotation, primary screen (AID 1128); conditions: higher = more signal;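 also: score merges feature fluorescence with signal-to-noise for each printed compound spot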
[10] = system: Human papillomavirus type 1a E7 protein (residues 1-88); assay: HPV1a E7 small-molecule binders, primary screen, biochemical, small-molecule microarray, residues 1-88, 635 nm (AID 1129); conditions: small-molecule microarray binding, fluorescence 635 nm; higher = more signal
[11] = target: Focal adhesion kinase 1 (Homo sapiens) (UniProt Q05397); assay: PTK2 protein binding on printed compound slides – biochemical, small-molecule microarray, 635/667 nm fluorescence, BSA, DTT, primary screen (AID 1130); conditions: 635 nm fluorescence, higher = more signal;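 also: composite of spot emission at 667 nm and signal to noise over triplicate slides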
[12] = system: Fibrinogen (Alexa647-labelled); assay: Alexa647-fibrinogen binding to printed small molecules – biochemical, small-molecule microarray, 635/667 nm fluorescence, artefact control for SMM control-protein annotation, profiling panel (AID 1131); conditions: fibrinogen-A647 binding fluorescence, higher = more signal;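 also: z-score merges 667 nm fluorescence with per-spot signal-to-noise over triplicate slides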
[13] = target: Follistatin (Homo sapiens) (UniProt P19883); assay: FST protein binding to printed compounds – biochemical, small-molecule microarray, 635/667 nm fluorescence, primary screen (AID 1132); conditions: 635 nm fluorescence, higher = more signal
[14] = target: Fibroblast growth factor 2 (Homo sapiens) (UniProt P09038); assay: basic fibroblast growth factor binding to printed compounds – biochemical, small-molecule microarray, 635/667 nm fluorescence, primary screen (AID 1133); conditions: FGF2, fluorescence 635/667, higher = more signal
[15] = JC-1 mitochondrial potential readout, lung cancer cells – cell-based, A549, JC-1 fluorescence, basal, 24 h, 100 nL, profiling panel (AID 1138); conditions: higher = more signal;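 also: A549 lung adenocarcinoma cells under basal conditions with no added stimulus; test concentration not given here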
Lefty1 = Lefty1 protein binding to printed compounds – biochemical, small-molecule microarray, 635/667 nm fluorescence, primary screen (AID 1139); conditions: fluorescence 635/667, higher = more signal
[16] = system: wheat germ agglutinin (Triticum aestivum), Alexa647-labelled; assay: Alexa647-WGA lectin binding to printed small molecules – biochemical, small-molecule microarray, 635/667 nm fluorescence, artefact control for SMM control-protein annotation, profiling panel (AID 1140); conditions: WGA-A647 binding, 635 nm fluorescence, higher = more signal;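 also: score merges 667 nm feature emission with signal to noise over triplicate slides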
[17] = target: Luciferin 4-monooxygenase (Photinus pyralis) (UniProt P08659); assay: inhibition of purified Photinus pyralis luciferase – biochemical, luminescence, purified enzyme, 2006 set, primary screen (AID 1141); conditions: purified firefly luciferase, SteadyGlo luminescence, 30 min; higher = more signal, called active from +8 up or from −8 down;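 also: cell-free assay with purified firefly luciferase at 100 ng per well in PBS; test concentration not given here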
Luciferin 4-monooxygenase (Photinus pyralis), sequence (P08659 whole entry, looked up): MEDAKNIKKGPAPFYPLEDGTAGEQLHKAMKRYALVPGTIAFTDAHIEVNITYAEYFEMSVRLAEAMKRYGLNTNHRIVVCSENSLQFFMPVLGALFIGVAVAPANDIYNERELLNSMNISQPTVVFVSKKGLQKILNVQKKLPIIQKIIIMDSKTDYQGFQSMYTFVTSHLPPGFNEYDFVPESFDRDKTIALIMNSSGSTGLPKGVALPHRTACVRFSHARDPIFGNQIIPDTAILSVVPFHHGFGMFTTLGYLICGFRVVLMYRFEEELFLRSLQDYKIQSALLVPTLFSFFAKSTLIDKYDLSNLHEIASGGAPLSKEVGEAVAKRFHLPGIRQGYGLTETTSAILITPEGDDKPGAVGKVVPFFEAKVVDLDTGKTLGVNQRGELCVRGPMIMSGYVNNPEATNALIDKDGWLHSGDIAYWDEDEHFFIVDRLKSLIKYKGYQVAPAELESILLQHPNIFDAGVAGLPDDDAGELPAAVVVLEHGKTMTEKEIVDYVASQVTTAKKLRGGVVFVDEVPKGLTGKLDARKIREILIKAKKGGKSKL

Focal adhesion kinase 1 (Homo sapiens), sequence (Q05397 whole entry, looked up): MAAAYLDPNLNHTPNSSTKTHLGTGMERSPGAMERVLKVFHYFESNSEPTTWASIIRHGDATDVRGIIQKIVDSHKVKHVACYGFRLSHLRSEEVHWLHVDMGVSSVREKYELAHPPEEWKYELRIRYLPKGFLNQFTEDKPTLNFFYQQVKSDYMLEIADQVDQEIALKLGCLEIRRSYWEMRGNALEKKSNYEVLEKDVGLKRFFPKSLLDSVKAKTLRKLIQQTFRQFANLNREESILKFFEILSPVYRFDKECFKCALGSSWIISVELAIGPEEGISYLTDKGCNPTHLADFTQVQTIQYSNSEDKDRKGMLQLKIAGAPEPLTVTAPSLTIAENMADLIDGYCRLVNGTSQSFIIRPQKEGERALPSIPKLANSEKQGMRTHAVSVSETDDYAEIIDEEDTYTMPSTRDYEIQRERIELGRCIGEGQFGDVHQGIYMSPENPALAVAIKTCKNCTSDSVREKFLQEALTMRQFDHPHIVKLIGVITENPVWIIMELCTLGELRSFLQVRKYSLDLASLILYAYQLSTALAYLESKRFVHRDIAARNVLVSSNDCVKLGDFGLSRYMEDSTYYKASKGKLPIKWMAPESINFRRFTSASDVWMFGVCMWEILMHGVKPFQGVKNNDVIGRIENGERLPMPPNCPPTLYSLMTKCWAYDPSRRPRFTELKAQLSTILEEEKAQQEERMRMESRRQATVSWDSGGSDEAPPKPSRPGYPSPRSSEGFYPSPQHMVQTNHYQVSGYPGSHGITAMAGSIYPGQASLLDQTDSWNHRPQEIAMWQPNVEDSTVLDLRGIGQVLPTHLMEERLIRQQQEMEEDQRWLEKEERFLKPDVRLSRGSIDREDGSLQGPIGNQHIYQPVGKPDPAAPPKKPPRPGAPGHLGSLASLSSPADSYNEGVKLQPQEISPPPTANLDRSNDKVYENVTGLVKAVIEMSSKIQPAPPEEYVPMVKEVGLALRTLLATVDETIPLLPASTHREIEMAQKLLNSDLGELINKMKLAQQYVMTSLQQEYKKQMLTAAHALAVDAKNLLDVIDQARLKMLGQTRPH
Fibroblast growth factor 2 (Homo sapiens), sequence (P09038 whole entry, looked up): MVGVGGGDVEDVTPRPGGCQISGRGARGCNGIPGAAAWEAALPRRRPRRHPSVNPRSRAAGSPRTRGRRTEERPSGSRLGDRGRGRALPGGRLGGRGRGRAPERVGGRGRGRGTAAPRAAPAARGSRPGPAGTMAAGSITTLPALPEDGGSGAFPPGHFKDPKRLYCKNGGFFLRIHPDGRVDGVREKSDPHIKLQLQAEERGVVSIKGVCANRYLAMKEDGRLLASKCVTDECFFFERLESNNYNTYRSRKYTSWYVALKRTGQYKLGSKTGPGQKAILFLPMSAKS
Concanavalin-A (Canavalia ensiformis), sequence (P02866 whole entry, looked up): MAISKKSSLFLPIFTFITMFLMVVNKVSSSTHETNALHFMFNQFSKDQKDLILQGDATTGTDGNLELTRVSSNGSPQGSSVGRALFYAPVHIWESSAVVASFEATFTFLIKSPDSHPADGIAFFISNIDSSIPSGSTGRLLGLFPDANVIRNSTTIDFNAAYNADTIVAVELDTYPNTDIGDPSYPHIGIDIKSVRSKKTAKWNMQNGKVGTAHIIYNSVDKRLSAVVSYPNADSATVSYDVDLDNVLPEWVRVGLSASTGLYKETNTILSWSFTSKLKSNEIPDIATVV
Follistatin (Homo sapiens), sequence (P19883 whole entry, looked up): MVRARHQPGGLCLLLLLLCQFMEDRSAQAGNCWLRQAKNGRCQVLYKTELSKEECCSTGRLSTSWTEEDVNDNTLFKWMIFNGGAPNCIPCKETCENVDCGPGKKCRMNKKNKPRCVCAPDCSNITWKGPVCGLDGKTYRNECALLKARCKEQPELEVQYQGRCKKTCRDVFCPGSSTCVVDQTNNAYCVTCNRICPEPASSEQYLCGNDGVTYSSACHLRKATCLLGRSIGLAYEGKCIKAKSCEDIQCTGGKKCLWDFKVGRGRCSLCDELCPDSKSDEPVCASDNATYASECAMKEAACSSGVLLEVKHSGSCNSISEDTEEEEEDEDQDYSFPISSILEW
Albumin (Bos taurus), sequence (P02769 whole entry, looked up): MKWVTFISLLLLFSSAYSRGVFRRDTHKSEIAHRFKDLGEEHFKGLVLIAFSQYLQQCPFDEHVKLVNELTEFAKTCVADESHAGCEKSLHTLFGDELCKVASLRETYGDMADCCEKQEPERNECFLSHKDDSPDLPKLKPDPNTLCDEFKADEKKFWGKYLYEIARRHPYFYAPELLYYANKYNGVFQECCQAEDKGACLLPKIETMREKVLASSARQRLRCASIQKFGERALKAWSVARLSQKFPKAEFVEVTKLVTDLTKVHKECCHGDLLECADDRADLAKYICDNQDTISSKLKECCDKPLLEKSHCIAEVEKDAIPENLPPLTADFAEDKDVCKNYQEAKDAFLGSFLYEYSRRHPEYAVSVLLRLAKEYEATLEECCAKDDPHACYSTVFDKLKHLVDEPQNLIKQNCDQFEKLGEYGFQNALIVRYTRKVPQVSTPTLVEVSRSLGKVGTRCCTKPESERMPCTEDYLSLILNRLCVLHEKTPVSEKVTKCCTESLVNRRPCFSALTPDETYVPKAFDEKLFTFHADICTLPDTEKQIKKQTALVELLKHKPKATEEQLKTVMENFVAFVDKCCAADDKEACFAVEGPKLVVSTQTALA

SMILES	composite z-score (Albumin (Bos taurus))	composite Z-score [1]	composite z-score [2]	composite z-score [3]	composite z-score [4]	composite z-score [5]	composite z-score [6]	composite z-score (Sam68 (KHDRBS1))	composite z-score [7]	composite z-score [8]	composite z-score [9]	composite z-score [10]	composite z-score [11]	composite z-score [12]	composite z-score [13]	composite z-score [14]	z-score [15]	composite z-score (Lefty1)	composite z-score [16]	z-score [17]
COc1cccc([C@H]2N[C@H](C(=O)O)CC[C@@H]2C)c1	-0.207	-0.269 (inactive)	-0.15	-0.129	0.0689	-0.146	-0.283	0.0672	0.135	0.334	0.184	0.335	0.163	0.363	0.0807	-0.0305	-0.14	0.223	-0.208	-0.128 (inactive)
O=C1C[C@@](C(=O)NCCN2CCOCC2)(c2ccc([N+](=O)[O-])cc2)[C@@H](c2ccc(CO)cc2)N1C1CCCCC1	-0.218	-0.346 (inactive)	0.0597	0.188	0.656	1.79	0.596	1.17	0.395	1.06	0.926	0.666	-0.442	0.63	1.16	1.22	1.11	0.0031	0.43	-0.83 (inactive)
CO[C@H]1COC(=O)[C@@H](C)COC(=O)[C@H](Cc2ccccc2)NC(=O)CC=C[C@H]1C	-0.73	0.0953 (inactive)	-0.208	-0.223	-0.315	-0.557	-0.399	0.294	1.48	-0.268	-1.35	-0.0007	-0.62	0.177	0.932	0.771	1.04	1.27	-0.457	-0.897 (inactive)
C=CC[C@@]12N=C(c3ccc(OCCCO)cc3)O[C@@H]1c1ccccc1CN(Cc1ccccc1)C2=O	0.127	0.999 (inactive)	0.0242	-0.053	0.496	1.96	0.377	1.29	0.213	1.02	2.93	1.18	1.05	0.639	1.33	0.761	-0.309	0.239	0.65	-1.79 (inactive)
CC[C@@H]1C=C(C(=O)O)[C@H](c2ccccc2)N1S(=O)(=O)c1ccc([N+](=O)[O-])cc1	0.938	0.0692 (inactive)	0.0793	-0.0983	0.514	2.43	0.612	1.04	-0.812	0.942	1.34	1.24	0.783	-0.368	0.221	-0.715	-0.506	-0.177	1.01	0.631 (inactive)
COCCOC(=O)N1C(=O)[C@@]2(c3cc(C#CC4=CCCCC4)ccc31)[C@H](c1ccc(O)cc1)N1[C@H](c3ccccc3)[C@H](c3ccccc3)OC(=O)[C@H]1[C@@H]2C(=O)N1CCCCCCC1	-0.645	1.69 (inactive)	0.112	-0.122	0.425	0.129	0.135	1.29	0.729	1.12	0.31	1.15	1.45	0.694	1.23	1.22	1.99	1.12	0.576	-1.72 (inactive)
COc1ccc([Si](C)(C)[C@H]2[C@H](CC(=O)N(CCO)Cc3ccccc3)O[C@@]3(C(=O)N(C)c4ccccc43)[C@@H]2C)cc1	0.748	-0.0798 (inactive)	0.0833	-0.155	0.384	0.136	0.177	1.05	1.21	0.664	1.62	1.08	0.711	-0.0177	1.06	1.01	1.61	1.11	-0.0039	0.59 (inactive)
O=C(NCc1ccccc1)[C@@]1(Cc2ccccc2)COC(c2ccc(OCCCO)cc2)=N1	0.48	-0.179 (inactive)	0.0539	-0.0063	0.504	1.71	0.144	0.682	-0.594	0.865	2.46	1.17	0.773	0.838	0.0985	-0.238	-1.56	-0.554	0.449	-0.603 (inactive)
C=C[C@H](OC)[C@@H](OC(=O)Nc1ccc(SC)cc1)c1ccc(OC)c(O)c1	-1.37	0.157 (inactive)	-0.403	-0.183	0.1	0.677	-0.245	0.347	-0.998	-0.473	-0.548	-0.19	-0.0802	-0.666	-0.466	-0.896	0.52	-0.541	-1.51	-2.18 (inactive)
